Data on six compounds can be found in PubChem BioAssay.

“And” between values parts separate entries of the source, which are not always exact repeats. Equal values may be shown once. The source made the active and inactive calls. Unless noted, how the calls were made is not given here.

Experiment [1] in a line: compound effects on lung adenocarcinoma cell viability – A549, calcein-AM fluorescence, 48 h, basal, profiling panel (AID 1162). Further: test concentration not given here. The note with it: higher = more signal.
Experiment [2] can be described thus: compound effects on differentiated 3T3-L1 adipocyte viability – cell-based, 3T3-L1 adipocytes, calcein-AM fluorescence, 48 h, basal, profiling panel (AID 1163). Further: test concentration not given here. The note with it: 3T3-L1 adipocytes viability, higher = more signal.
Experiment [3] can be described thus: compound effects on hepatocellular carcinoma cell viability – HepG2, calcein-AM fluorescence, 48 h, basal, profiling panel (AID 1164). Further: test concentration not given here. The note with it: higher = more signal.
Experiment [4] is described as follows: compound effects on multiple myeloma cell viability – MM1S, calcein-AM fluorescence, 48 h, basal, profiling panel (AID 1165). Further: test concentration not given here. As to conditions: higher = more signal.
Experiment [5] in a line: calcein-AM signal in unstimulated myeloma cells – cell-based, calcein-AM fluorescence, 48 h, PK04 Diversity Set, profiling panel (AID 1166).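 Further: cells grown under basal conditions without added stimulus; test concentration not given here.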 As to conditions: RPMI8226 myeloma viability, higher = more signal.
A short description of experiment [6]: JC-1 mitochondrial signal, unstimulated HepG2 cells – cell-based, JC-1 fluorescence, 24 h, 100 nL compound, profiling panel (AID 1167). Further: test concentration not given here. As to conditions: HepG2 mitochondrial potential, higher = more signal.
A short description of experiment [7]: JC-1 mitochondrial signal, unstimulated adipocytes – cell-based, JC-1 fluorescence, 3T3-L1 adipocytes, 24 h, 100 nL compound, profiling panel (AID 1168). Further: test concentration not given here. The note with it: JC-1 mitochondrial fluorescence, higher = more signal, called active from +8 up or from −8 down.
Experiment [8] is described as follows: JC-1 mitochondrial signal, unstimulated myeloma cells – cell-based, JC-1 fluorescence, RPMI8226, 24 h, 100 nL compound, profiling panel (AID 1169). Further: test concentration not given here. As to conditions: JC-1 mitochondrial potential fluorescence, higher = more signal.
The nature of experiment [9]: JC-1 mitochondrial signal, unstimulated MM1S myeloma – cell-based, JC-1 fluorescence, 24 h, 100 nL compound, profiling panel (AID 1170). Further: test concentration not given here. The note with it: MM1S mitochondrial potential, higher = more signal.
Experiment [10] can be described thus: resazurin metabolic signal in A549 cells – cell-based, resazurin fluorescence, 24 h, PK04 Diversity Set, profiling panel (AID 1171). Further: test concentration not given here. As to conditions: A549 viability, higher = more signal, called active from +8 up or from −8 down. A general note: The colour change of resazurin is a common sign of viable cells or microbes.
Experiment [11] in a line: resazurin metabolic signal in HepG2 cells – cell-based, resazurin fluorescence, 24 h, PK04 Diversity Set, profiling panel (AID 1172). Further: test concentration not given here. As to conditions: HepG2 viability, higher = more signal.
The nature of experiment [12]: budding yeast growth changes without added modifier – OD600, strain BY4716, 24 h, basal condition, primary screen (AID 1173). The note with it: S. cerevisiae BY4716 growth, OD600, 24 h; higher = more signal, called active from +8 up or from −8 down.
Experiment [13] can be described thus: viability profiling in MM1S myeloma cells – cell-based, resazurin fluorescence, basal, 24 h, PK04 Diversity Set, profiling panel (AID 1174). Further: test concentration not given here. The note with it: higher = more signal, called active from +8 up or from −8 down.
The target in experiment [14] is Dihydroorotate dehydrogenase (quinone), mitochondrial (Plasmodium falciparum (isolate 3D7)) (UniProt Q08210). In words: inhibition of P. falciparum DHODH – biochemical, C-terminal His tag, absorbance 600 nm, primary screen (AID 1175).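 Further: recombinant parasite enzyme with a five histidine tag at its C terminus; test concentration not given here.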 The note with it: PfDHODH enzyme, DCIP absorbance 600 nm; higher = more signal, called active from +8 up or from −8 down.
Chain of Dihydroorotate dehydrogenase (quinone), mitochondrial (Plasmodium falciparum (isolate 3D7)) (Q08210 whole entry, looked up): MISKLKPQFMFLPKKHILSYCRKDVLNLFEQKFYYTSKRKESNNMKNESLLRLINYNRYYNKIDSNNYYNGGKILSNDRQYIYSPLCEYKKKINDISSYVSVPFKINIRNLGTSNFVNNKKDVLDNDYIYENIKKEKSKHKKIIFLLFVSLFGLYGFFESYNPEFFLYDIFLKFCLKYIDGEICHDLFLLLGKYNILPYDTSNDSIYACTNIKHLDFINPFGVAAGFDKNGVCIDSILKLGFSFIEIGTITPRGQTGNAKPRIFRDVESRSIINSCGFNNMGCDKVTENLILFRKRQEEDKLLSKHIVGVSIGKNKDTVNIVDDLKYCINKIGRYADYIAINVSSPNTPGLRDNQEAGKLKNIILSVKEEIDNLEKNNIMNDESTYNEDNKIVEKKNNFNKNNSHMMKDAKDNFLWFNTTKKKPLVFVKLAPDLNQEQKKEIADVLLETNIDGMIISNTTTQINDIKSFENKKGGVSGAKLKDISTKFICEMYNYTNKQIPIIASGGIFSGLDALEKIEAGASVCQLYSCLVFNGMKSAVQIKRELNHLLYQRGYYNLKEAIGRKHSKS
The nature of experiment [15]: inhibition of PAO1 biofilm formation – strain PAO1, LB-PBS medium, absorbance 600 nm, primary screen (AID 1176). Further: test concentration not given here. The note with it: P. aeruginosa PAO1 growth/biofilm, A600, 12 h; higher = more signal.
Experiment [16] in a line: growth modulation of vineyard yeast isolate – strain RM11-1a, OD600, basal, 24 h, primary screen (AID 1177).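 Further: cultures grown under basal conditions with no added stressor; test concentration not given here.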 The note with it: S. cerevisiae RM11-1a growth, OD600, 24 h; higher = more signal, called active from +8 up or from −8 down.
Experiment [17] can be described thus: growth of efflux-deficient E. coli DRC39 – strain DRC39, OD650, 24 h, E. coli filamentation inducers, primary screen (AID 1178).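 Further: growth measured as culture turbidity by optical density at 650 nm; test concentration not given here.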 As to conditions: E. coli DRC39 acrAB, higher = more signal, called active from +8 up or from −8 down.
The nature of experiment [18]: growth of efflux-deficient E. coli DRC39 – strain DRC39, OD650, 48 h, E. coli filamentation inducers, primary screen (AID 1179).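 Further: screen aims at cell division blockers that make cells filament.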 As to conditions: E. coli DRC39 delta-acrAB growth, higher = more signal, called active from +8 up or from −8 down.
Experiment [19] is described as follows: viability profiling in RPMI8226 myeloma cells – cell-based, resazurin fluorescence, basal, 24 h, PK04 Diversity Set, profiling panel (AID 1180).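 Further: RPMI8826 multiple myeloma cell line at 5000 cells per well; test concentration not given here.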 The note with it: higher = more signal.
Experiment [20] addresses E3 ubiquitin-protein ligase XIAP (Homo sapiens) (UniProt P98170). In words: small molecules binding XIAP protein – biophysical, small-molecule microarray, fluorescence 635 nm, primary screen (AID 1181).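 Further: score merges 667 nm emission and signal to noise over triplicate slides.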 The note with it: higher = more signal.

Chain of E3 ubiquitin-protein ligase XIAP (Homo sapiens) (P98170 whole entry, looked up): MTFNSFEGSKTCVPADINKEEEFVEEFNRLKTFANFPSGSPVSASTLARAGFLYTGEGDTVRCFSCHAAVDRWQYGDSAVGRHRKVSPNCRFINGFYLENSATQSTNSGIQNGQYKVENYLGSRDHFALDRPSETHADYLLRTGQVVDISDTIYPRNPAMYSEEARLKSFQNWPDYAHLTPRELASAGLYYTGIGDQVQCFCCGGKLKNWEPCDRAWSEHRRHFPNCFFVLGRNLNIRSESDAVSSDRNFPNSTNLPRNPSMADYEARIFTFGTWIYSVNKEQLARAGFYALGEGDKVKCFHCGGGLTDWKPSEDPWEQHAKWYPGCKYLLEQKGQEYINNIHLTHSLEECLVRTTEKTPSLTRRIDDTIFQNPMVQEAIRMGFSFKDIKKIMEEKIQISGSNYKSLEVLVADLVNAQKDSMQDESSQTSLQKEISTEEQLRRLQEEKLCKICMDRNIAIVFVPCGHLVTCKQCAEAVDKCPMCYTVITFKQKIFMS

As for `CC(CO)N1C(=O)[C@@H]2C3C(=O)OCCC=C[C@H]3OC23C=CCN(Cn2nnc4ccccc42)C(=O)[C@@H]13` (stereo not given in full), the z-score in experiment [1] was -0.515 and 0.432; in [2] it was -0.101 and 0.061; in experiment [3], -0.562 and -0.713; in experiment [4] it was 0.922 and -0.0987; in [5], -0.28 and 0.0829; in [6], -1.01 and -0.375. Moreover, the z-score was -0.259 (inactive) and -1.12 (inactive) in [7]; 0.46 and -0.0108 in experiment [8]; 0.198 and -0.363 in experiment [9]; -0.116 (inactive) and 0.785 (inactive) in [10]; 0.576 and 0.999 in experiment [11]; 0.771 (inactive) and 0.283 (inactive) in experiment [12]. For the same compound, the z-score is -0.415 (inactive) and -0.0046 (inactive) in [13]; 0.55 (inactive) and 0.798 (inactive) in experiment [15]; 1.07 (inactive) and -0.995 (inactive) in [16]; -0.125 (inactive) and 0.0633 (inactive) in [17]; -0.214 (inactive) and -0.099 (inactive) in experiment [18]; 0.0489 and -0.178 in experiment [19]. For the same compound, the composite z-score in [14] is -4.99 (inactive) and -0.478 (inactive); in experiment [20] it was -0.0448 and -0.21.
Regarding `CCCNC(=O)OC[C@H]1O[C@H](CCON=C(C)CCN2CCc3nc(-c4ccccc4)c(-c4ccccc4)cc3C2)C=C[C@@H]1Oc1ccc(OC)cc1`, the z-score was 1.18 in experiment [1]; 0.723 in experiment [2]; 0.27 in [3]; -0.893 in experiment [4]; -0.794 in experiment [5]; 4.79 in experiment [6]. Further, the z-score in experiment [7] was -1.65 (inactive); in experiment [8], 0.179; in experiment [9], 0.483; in experiment [10], 0.444 (inactive); in experiment [11] it was 0.0965; in experiment [12], -0.238 (inactive). In addition, the z-score was -0.53 (inactive) in experiment [13]; 0.347 (inactive) in experiment [15]; 1.13 (inactive) in experiment [16]; 0.324 (inactive) in experiment [17]; -1.58 (inactive) in experiment [18]; 0.0105 in [19]. Besides, the composite z-score was 0.672 (inactive) in experiment [14] and -0.193 in experiment [20].
For `COC(=O)[C@@]1(Cc2ccccc2)[C@H]2c3cc(C(=O)N(C)C)n(C[C@H](O)CO)c3C[C@H]2CN1C(=O)c1ccccc1`, the z-score in experiment [1] is -0.876 and -0.976; in experiment [2], 0.318 and -0.385; in [3], -0.76 and -1.07; in [4], 0.112 and 0.416; in experiment [5], -1.95 and 0.383; in [6] it was -1.04 and -0.162. The z-score in experiment [7] was -0.0997 (inactive) and -0.187 (inactive); in experiment [8], -0.194 and -0.294; in experiment [9], -0.609 and -0.129; in experiment [10], -1.3 (inactive) and -0.848 (inactive); in experiment [11], -0.777 and -0.734; in [12], 0.168 (inactive) and 1.78 (inactive). Besides, the z-score was -0.939 (inactive) and -0.957 (inactive) in [13]; 1.32 (inactive) and 0.15 (inactive) in experiment [15]; 1.03 (inactive) and -0.204 (inactive) in experiment [16]; 0.146 (inactive) and -0.785 (inactive) in experiment [17]; -0.121 (inactive) and -0.352 (inactive) in experiment [18]; -0.205 and -0.62 in [19]. Further, the composite z-score in experiment [14] was -0.402 (inactive) and 0.547 (inactive); in experiment [20] it was 0.333 and 0.107.
In the case of `CC(CO)N1C(=O)[C@@H]2C3C(=O)OCCC=C[C@H]3OC23C=CCN(c2ccc4ccccc4c2)C(=O)[C@@H]13` (stereo not given in full), the z-score was -0.288 and -0.0156 in [1]; 0.0371 and -0.217 in [2]; -0.463 and -0.565 in experiment [3]; 0.0923 and 1.01 in experiment [4]; -0.526 and -0.237 in [5]; -0.0969 and -0.0971 in [6]. Besides, the z-score in [7] is -0.684 (inactive) and -1.28 (inactive); in experiment [8] it was -0.904 and 0.195; in experiment [9], 0.238 and 0.275; in experiment [10], -0.124 (inactive) and 0.0409 (inactive); in experiment [11], -0.406 and 0.0336; in experiment [12] it was 0.425 (inactive) and -0.0343 (inactive). The z-score in experiment [13] was -0.832 (inactive) and -0.602 (inactive); in experiment [15] it was -0.0837 (inactive) and -0.649 (inactive); in [16], 1.44 (inactive) and -0.636 (inactive); in experiment [17], -0.881 (inactive) and -0.593 (inactive); in experiment [18] it was -0.987 (inactive) and -0.714 (inactive); in experiment [19] it was -0.406 and -0.233. Further, the composite z-score was -5.1 (inactive) and -0.281 (inactive) in [14]; 0.172 and 0.232 in experiment [20].
On to `C=CCN(C(=O)C(c1cccs1)N(CCOCCO)C(=O)/C=C\C(=O)O)C(C)(C)C` (stereo not given), for which the z-score in experiment [1] is 1.01 and 1.61; in [2], -0.515 and -0.161; in experiment [3], 1.25 and 0.41; in experiment [4], 1.62 and 0.903; in experiment [5], 0.116 and 0.954; in experiment [6] it was 1.07 and 0.991. Further, the z-score in experiment [7] is 1.16 (inactive) and 0.0544 (inactive); in experiment [8], 0.28 and -0.0177; in [9], 0.987 and 0.588; in experiment [10], 0.111 (inactive) and -0.422 (inactive); in experiment [11], -0.403 and -0.304; in experiment [12], -0.655 (inactive) and -0.25 (inactive). Further, the z-score in experiment [13] is -0.102 (inactive) and 0.0032 (inactive); in experiment [15], -0.497 (inactive); in experiment [16], 0.432 (inactive) and 0.467 (inactive); in experiment [17], 1.15 (inactive) and 1.46 (inactive); in [18], 1.61 (inactive) and 1.68 (inactive); in experiment [19], -0.0043 and -0.146. The composite z-score in [14] was -2.84 (inactive) and -0.333 (inactive); in [20] it was 0.0428 and 0.704.
On to `CCCNC(=O)OC[C@H]1O[C@H](CCON=C(C)CCC(=O)OC[C@H]2O[C@H](C#Cc3ccccc3)C=C[C@@H]2Oc2ccc(C)cc2)C=C[C@@H]1Oc1ccc(OC)cc1`, for which the z-score in [1] was -0.284; in experiment [2], -0.182; in experiment [3], -0.433; in [4], -0.321; in [5], 0.0363; in [6], 1.38. Besides, the z-score is -1.31 (inactive) in experiment [7]; 0.15 in [8]; -0.435 in [9]; 0.835 (inactive) in [10]; 0.462 in experiment [11]; 0.889 (inactive) in experiment [12]. The z-score is -0.0269 (inactive) in experiment [13]; -0.066 (inactive) in experiment [15]; 0.432 (inactive) in [16]; 0.715 (inactive) in [17]; 0.565 (inactive) in [18]; 0.75 in [19]. Moreover, the composite z-score in [14] was -0.754 (inactive); in experiment [20], 0.0408.
